Data as given in PubChem BioAssay.
Several values for one entry are separate records, joined by “and”; a condition that tells them apart may be missing. Identical values can stand only once. Activity calls are given as the source filed them.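 The calls were made as follows, unless noted: active = z-score of at least 1.8 in each of two replicates, scored against plate mean and spread of sample wells; inactive = the rest.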

Columns and labels:
[1] = yeast 75Q aggregation reduction – 75Q-TubU reporter (AID 1593); settings: Yeast 75Q polyglutamine aggregation reporter
[2] = blockers of cytochrome c efflux from mitochondria – biochemical, purified mitochondria (AID 1603); settings: stronger effect = lower value;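 also: mouse liver mitochondria challenged with calcium chloride; signal normalized to the plate average as 100%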
[3] = polyglutamine aggregate formation blockers (AID 1604); settings: polyglutamine-induced protein aggregation inhibition assay; stronger effect = higher value; tested at 2.5 µM
[4] = Wnt pathway potentiators raising nuclear beta-catenin – imaging, WNT3A-conditioned medium, mouse C2C12, NPC library, primary screen (AID 1117326; in the data active = nuclear beta-catenin stimulation mostly above about 4.2%, no sharp cut-off; inactive = mostly below about 10%); settings: stronger effect = higher value
[5] = stimulators of insulin release from INS-1E, primary screen, cell-based, 5 mM glucose, NPC library (AID 1117329;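 active = compound raises insulin release from rat beta cells at 5 mM glucose, no numeric limit stated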); settings: rat INS-1E insulin secretion, at 10 µM, stronger effect = higher value
[6] = growth inhibition of GSK3B-pretreated HCT116 cells – cell-based, CellTiter-Glo, 0.2 to 20 µM (AID 1117336;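 active = compounds lowering colon cancer cell viability after pretreatment blocking the GSK3B kinase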); settings: HCT116 viability after GSK3B inhibitor, at 20 µM, stronger effect = higher value
[7] = inhibition of endothelial tube formation, primary screen, imaging, VEGF stimulated, CD31 staining, tube area, NPC library (AID 1117340;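 active = compound that reduces growth-factor-driven endothelial tube area in a mixed cell culture, no cutoff stated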); settings: VEGF-stimulated ADSC/ECFC co-culture, at 10 µM, stronger effect = higher value
[8] = GLP1 release stimulators, primary, NCI-H716, NPC library (AID 1117341;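 active = compound raises GLP1 secretion from the human gut endocrine cells, with no numeric limit stated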); settings: NCI-H716 cells, at 10 µM, stronger effect = higher value
[9] = HCT116 colon cancer cell growth inhibition, primary screen, CellTiter-Glo luminescence, NPC library (AID 1117342;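 active = compounds that lower survival of HCT116 colon cancer cells in the luminescence readout, no numeric limit stated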); settings: at 20 µM (top of the series)
[10] = reduced SW480 viability measured with CellTiter-Glo, NPC library, primary (AID 1117343;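 active = compounds that lower viability of the colon cancer cells in the luminescence readout, with no numeric limit stated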); settings: CellTiter-Glo luminescence; at 20 µM (top of the series)
[11] = NPC library primary testing for decreased DLD-1 cell viability via CellTiter-Glo (AID 1117346;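 active = compounds that lower survival of DLD-1 colon cancer cells in the luminescence readout, no cutoff given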); settings: DLD-1 viability, CellTiter-Glo luminescence; at 20 µM (top of the series)
[12] = target: 6-phosphogluconate dehydrogenase, decarboxylating (Homo sapiens) (UniProt P52209); experiment: inhibition of human phosphogluconate dehydrogenase – biochemical, recombinant enzyme, NADPH absorbance, primary screen (AID 1159550;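 active = at least 20% inhibition of 6-phosphogluconate dehydrogenase activity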); settings: recombinant 6PGD, NADPH absorbance 341 nm; at 10 µM; stronger effect = higher value
[13] = EMT-state selective cytotoxicity in co-culture – imaging, PC-3E GFP, TEM4-18 mCherry, primary screen (AID 1345086;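 active = compounds killing one labelled cell type while sparing the other, by normalised counts and ratio limits, not self-fluorescent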;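 as to all read-outs here: cells exposed to compound for 72 h before imaging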;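 as to red/green cell ratio (normalised): normalised mesenchymal count divided by normalised epithelial count so high means epithelial killing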); settings: PC-3E GFP / TEM4-18 mCherry co-culture, imaging cell counts, at 1 µM; for red/green cell ratio (normalised): actives lie on both sides
[14] = system: Aerobactin synthetase IucA (Klebsiella pneumoniae hvKP1); experiment: IucA enzyme inhibition, primary screen, biochemical, Spectrum library (AID 1346200; call rule not given here;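 also: 100% = wells without compound and 0% = wells lacking enzyme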); settings: malachite green pyrophosphate, A620, at 8 µM, stronger effect = lower value
[15] = MELAS cybrid and Rieske KO viability enhancers – cell-based, MELAS cybrids, Rieske KO mouse fibroblasts, CellTiter-Glo, primary screen (AID 1508586;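 active = mean z-score across replicates of 1.96 or higher in either the MELAS or the Rieske mutant cell line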;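 also: z relative to plate mean and SD of compound and empty wells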); settings: low glucose
[16] = target: NAD(+) hydrolase SARM1 (Homo sapiens) (UniProt Q6SZW1); experiment: blocking NAD cleavage by SARM1 SAM-TIR – cell lysate, NAD-Glo luminescence (AID 1508614;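 active = compound whose remaining NAD level is above about 45 nM, limit read from the data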;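 also: higher remaining NAD means stronger inhibition of SARM1 NADase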); settings: SAM-TIR HEK293T lysate NADase, at 1 µM, stronger effect = higher value
[17] = target: Mitogen-activated protein kinase 7 (Homo sapiens) (UniProt Q13164); experiment: Gal4-ERK5 driven luciferase induction – cell-based, HTS, primary screen (AID 1508626;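 active = luciferase signal above three times the same-plate solvent-only control wells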;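 also: luciferase driven by Gal4-ERK5 fusion binding five Gal4 sites before minimal TATA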); settings: HeLa Gal4-ERK5 transactivation, 18 h, at 5 µM, stronger effect = higher value
[18] = galactose survival enhancers in mitochondrial complex I cybrids – cell-based, galactose medium, ATP luminescence, primary screen (AID 1645843); settings: complex I mutant cybrid cells, 72 h, stronger effect = higher value;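 also: positive z means more ATP and so rescue of galactose-driven cybrid death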
[19] = viability loss with induced miR-34 in A549 – imaging, A549 dox-inducible miR-34, nuclei and caspase counts, primary screen (AID 1347080;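 active = compounds whose cell count with miR-34 switched on is under 0.7 times the count with it off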); settings: A549 miR-34 inducible, Hoechst nuclei count, 48 h
[20] = measured here: epithelial PC-3E GFP cell survival
[21] = measured here: mesenchymal TEM4-18 mCherry cell survival
[22] = MELAS cybrid survival, CellTiter-Glo 48 h, stronger effect = higher value
[23] = Rieske KO mouse fibroblast survival, CellTiter-Glo 72 h
[24] = measured here: relative caspase fold change +Dox/-Dox
[25] = measured here: total cells with miR-34 induction, stronger effect = lower value
[26] = measured here: total cells without miR-34 induction

Chain of NAD(+) hydrolase SARM1 (Homo sapiens) (Q6SZW1 whole entry, looked up, the tested form may be a part): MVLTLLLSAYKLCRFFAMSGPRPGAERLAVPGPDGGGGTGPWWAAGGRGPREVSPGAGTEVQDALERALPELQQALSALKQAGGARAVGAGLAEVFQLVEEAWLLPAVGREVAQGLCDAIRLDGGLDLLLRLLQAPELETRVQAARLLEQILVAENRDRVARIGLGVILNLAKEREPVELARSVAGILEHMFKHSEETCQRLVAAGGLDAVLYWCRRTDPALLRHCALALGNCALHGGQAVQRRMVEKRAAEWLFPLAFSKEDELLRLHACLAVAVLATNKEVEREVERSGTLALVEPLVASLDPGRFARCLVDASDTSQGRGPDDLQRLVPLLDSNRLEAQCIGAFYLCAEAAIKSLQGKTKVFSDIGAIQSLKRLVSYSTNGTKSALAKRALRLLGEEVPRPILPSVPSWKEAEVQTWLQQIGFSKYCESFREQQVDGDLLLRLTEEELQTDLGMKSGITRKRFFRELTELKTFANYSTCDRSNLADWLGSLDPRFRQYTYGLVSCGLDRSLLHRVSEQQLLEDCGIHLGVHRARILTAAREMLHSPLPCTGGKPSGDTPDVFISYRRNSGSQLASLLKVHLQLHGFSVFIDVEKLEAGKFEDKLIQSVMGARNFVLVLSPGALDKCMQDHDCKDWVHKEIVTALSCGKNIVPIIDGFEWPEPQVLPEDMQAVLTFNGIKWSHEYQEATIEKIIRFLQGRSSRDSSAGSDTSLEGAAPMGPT
Chain of Mitogen-activated protein kinase 7 (Homo sapiens) (Q13164 whole entry, looked up, the tested form may be a part): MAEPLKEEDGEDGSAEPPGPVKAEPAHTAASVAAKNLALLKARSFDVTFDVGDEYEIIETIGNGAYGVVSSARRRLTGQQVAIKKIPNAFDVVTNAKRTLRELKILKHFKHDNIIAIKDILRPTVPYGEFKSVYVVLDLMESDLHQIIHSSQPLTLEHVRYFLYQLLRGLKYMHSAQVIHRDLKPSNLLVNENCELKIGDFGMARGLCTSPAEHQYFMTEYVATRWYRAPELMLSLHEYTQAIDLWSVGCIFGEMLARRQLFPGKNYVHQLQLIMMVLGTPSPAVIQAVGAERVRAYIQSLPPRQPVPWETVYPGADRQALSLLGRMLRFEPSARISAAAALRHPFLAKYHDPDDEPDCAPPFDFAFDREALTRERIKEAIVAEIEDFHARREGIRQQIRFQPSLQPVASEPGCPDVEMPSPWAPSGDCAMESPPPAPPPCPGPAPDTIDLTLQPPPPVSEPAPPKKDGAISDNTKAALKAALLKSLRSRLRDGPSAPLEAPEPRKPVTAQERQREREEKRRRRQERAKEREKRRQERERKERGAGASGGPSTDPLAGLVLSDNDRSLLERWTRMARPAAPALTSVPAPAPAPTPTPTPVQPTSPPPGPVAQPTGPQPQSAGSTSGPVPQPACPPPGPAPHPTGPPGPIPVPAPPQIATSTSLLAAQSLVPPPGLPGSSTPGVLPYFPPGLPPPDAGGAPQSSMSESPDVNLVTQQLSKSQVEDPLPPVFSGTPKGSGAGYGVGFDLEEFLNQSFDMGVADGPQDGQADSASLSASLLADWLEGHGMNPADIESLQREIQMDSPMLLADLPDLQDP
Chain of 6-phosphogluconate dehydrogenase, decarboxylating (Homo sapiens) (P52209 whole entry, looked up): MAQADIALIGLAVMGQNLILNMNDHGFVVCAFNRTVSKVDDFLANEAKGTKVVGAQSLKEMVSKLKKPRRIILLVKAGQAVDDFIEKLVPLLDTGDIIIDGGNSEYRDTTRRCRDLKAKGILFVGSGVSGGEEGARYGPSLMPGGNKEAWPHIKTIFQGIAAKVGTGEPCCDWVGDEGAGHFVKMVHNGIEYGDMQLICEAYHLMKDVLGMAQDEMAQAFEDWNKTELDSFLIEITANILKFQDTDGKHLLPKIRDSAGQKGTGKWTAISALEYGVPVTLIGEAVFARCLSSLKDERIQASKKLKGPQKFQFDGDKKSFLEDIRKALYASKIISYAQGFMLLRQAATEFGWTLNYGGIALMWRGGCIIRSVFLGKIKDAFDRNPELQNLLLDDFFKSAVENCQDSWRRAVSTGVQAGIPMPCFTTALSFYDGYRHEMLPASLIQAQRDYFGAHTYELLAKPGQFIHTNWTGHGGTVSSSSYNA

O=P1(N(CCCl)CCCl)NCCCO1 (stereo not drawn)
score [1]: 0.77 | cytochrome c release ratio [2]: 1 | inhibition of aggregation [3]: 69.7% | nuclear beta-catenin stimulation ([4]; at 10 µM): 1% (inactive) | nuclear beta-catenin stimulation ([4]; stimulation, at 2 µM): 0.9% | insulin secretion stimulation [5]: -1% (inactive) | viability decrease [6]: -1.15% (inactive) | tube area decrease [7]: 16.1% (inactive) | GLP1 secretion stimulation [8]: 1.6% (inactive) | inhibition of viability [9]: -24.2% (inactive) | viability decrease (inhibition) [10]: 101% (active) | viability decrease (inhibition) [11]: -8.15% (inactive) | inhibition [12]: -5.23% (inactive) | red/green cell ratio (normalised) [13]: 1.26 (inactive) | normalised cell number [13, 20]: 1.18 | normalised cell number [13, 21]: 1.48 | activity remaining [14]: 120% (inactive) | z-score [15, 22]: 0.187 (inactive) and -0.193 (inactive) | z-score [15, 23]: -0.0217 and -1.38 | remaining NAD [16]: 10 nM (inactive) | luciferase signal [17]: 84 AU (inactive) | z-score [18]: 0.055 (inactive) and 0.19 (inactive) and -0.255 (inactive)

O=C(CCCN1CCC2(CC1)C(=O)NCN2c1ccccc1)c1ccc(F)cc1
score [1]: 1.06 | cytochrome c release ratio [2]: 1.21 | inhibition of aggregation [3]: 87% | nuclear beta-catenin stimulation ([4]; at 10 µM): 0.4% (inactive) | nuclear beta-catenin stimulation ([4]; stimulation, at 2 µM): 5.7% | insulin secretion stimulation [5]: 1.8% (inactive) | viability decrease [6]: 51.6% (active) | tube area decrease [7]: -3.9% (inactive) | GLP1 secretion stimulation [8]: 8% (inactive) | inhibition of viability [9]: 60.5% (active) | viability decrease (inhibition) [10]: 95.2% (active) | viability decrease (inhibition) [11]: 83.7% (active) | inhibition [12]: -2.11% (inactive) | red/green cell ratio (normalised) [13]: 1.18 (inactive) | normalised cell number [13, 20]: 0.93 | normalised cell number [13, 21]: 1.1 | activity remaining [14]: 110% (inactive) | z-score [15, 22]: 0.0809 (inactive) and 0.865 (inactive) | z-score [15, 23]: -0.502 and 0.666 | remaining NAD [16]: 10 nM (inactive) | luciferase signal [17]: 60 AU (inactive) | z-score [18]: -1.13 (inactive) and 1.23 (inactive) and -1.53 (inactive)

C=C(C)[C@H]1CN[C@H](C(=O)O)[C@H]1CC(=O)O
nuclear beta-catenin stimulation ([4]; at 10 µM): 0% (inactive) | nuclear beta-catenin stimulation ([4]; stimulation, at 2 µM): 1.5% | insulin secretion stimulation [5]: -1.6% (inactive) | viability decrease [6]: 3.4% (inactive) | tube area decrease [7]: -7.3% (inactive) | GLP1 secretion stimulation [8]: -2% (inactive) | inhibition of viability [9]: -16% (inactive) | viability decrease (inhibition) [10]: -0.1% (inactive) | viability decrease (inhibition) [11]: -1.8% (inactive) | inhibition [12]: 2.88% (inactive) | fold change ([19]; stronger effect = lower value): 1.1 (inactive) and 0.956 (inactive) | fold change ([19]; stronger effect = lower value, cell number ratio, induced over uninduced): 0.95 (inactive) | fold change [19, 24]: 1.24 and 0.883 and 0.751 | cell count [19, 25]: 10600 and 5610 and 8280 | cell count [19, 26]: 9620 and 5900 and 8660 | remaining NAD [16]: 10 nM (inactive) | luciferase signal [17]: 68 AU (inactive) | z-score [18]: 0.445 (inactive) and 0.325 (inactive)

NCC(CC(=O)O)c1ccc(Cl)cc1 (stereo not drawn)
score [1]: 1.02 | cytochrome c release ratio [2]: 0.97 | inhibition of aggregation [3]: 63.5% | nuclear beta-catenin stimulation ([4]; at 10 µM): -0.5% (inactive) | nuclear beta-catenin stimulation ([4]; stimulation, at 2 µM): 0.7% | insulin secretion stimulation [5]: 2.7% (inactive) | viability decrease [6]: -7.8% (inactive) | tube area decrease [7]: -22.1% (inactive) | GLP1 secretion stimulation [8]: -2.6% (inactive) | inhibition of viability [9]: -14.8% (inactive) | viability decrease (inhibition) [10]: -1.8% (inactive) | viability decrease (inhibition) [11]: 7.35% (inactive) | inhibition [12]: 5.14% (inactive) | red/green cell ratio (normalised) [13]: 0.69 (inactive) | normalised cell number [13, 20]: 1.3 | normalised cell number [13, 21]: 0.89 | activity remaining [14]: 103% (inactive) | fold change ([19]; stronger effect = lower value): 1.01 (inactive) and 0.984 (inactive) and 0.815 (inactive) | fold change [19, 24]: 1.78 and 1.11 and 0.933 | cell count [19, 25]: 7900 and 7930 and 10200 | cell count [19, 26]: 7820 and 8060 and 12600 | z-score [15, 22]: -0.717 (inactive) | z-score [15, 23]: -0.464 | remaining NAD [16]: 10 nM (inactive) | luciferase signal [17]: 56 AU (inactive) | z-score [18]: 0.635 (inactive)
